The list is not random: actives were taken first. Their share in the collection is about 6.6%.
RGS4 inhibitor: blocks human RGS4-accelerated GTP hydrolysis. Transcreener GDP fluorescence polarization, RGS4-accelerated GTP hydrolysis. Potency, µM (series often up to 114 µM), for the others: at the top dose activity change, negative = inhibition, usual class: inhibitors. AID 504845. 390,000 tested, 0.039% active; further: on the % scale 0 is the no-effect control and ±100 the full control effect; nearly all actives have a fitted effect of over 75% in size
Target sequence (P49798 whole entry, looked up): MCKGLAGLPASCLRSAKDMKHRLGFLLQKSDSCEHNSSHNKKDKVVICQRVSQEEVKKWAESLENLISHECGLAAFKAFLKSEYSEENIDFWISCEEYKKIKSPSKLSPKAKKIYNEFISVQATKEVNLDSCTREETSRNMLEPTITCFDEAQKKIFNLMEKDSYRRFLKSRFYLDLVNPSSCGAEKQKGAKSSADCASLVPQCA
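MLSMR compounds (23 nl, pin-transferred) preincubated 10 min at room temperature with a 500nM (2x) first reagent, then RGS4 at 900nM (2x) plus Transcreener GDP mix added; fluorescence polarization (620/688 nm) read before and after 90 min at 30 °C.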
TSG101-PTAP inh: blocks PTAP/TSG101 interaction to inhibit HIV-1 budding; Fluorescence polarization, FITC-PTAP peptide / Tsg101 binding; Potency, µM (titrated, usually from 115 µM), without a hit: at the highest dose activity change, negative = inhibition, hits mostly inhibitors; 340,000 tested, under 10 active; active means well fitted inhibition curve with a large enough effect in the main read-out, with a control signal flat, not every such curve was filed as active; inconclusive means small, poorly fitted or top-dose-only effect, or effect the other way, or a change in a side signal; inactive means no such curve, though single readings can be large or run the other way; further: % of control where 0% means no effect
Target sequence (Q99816 whole entry, looked up): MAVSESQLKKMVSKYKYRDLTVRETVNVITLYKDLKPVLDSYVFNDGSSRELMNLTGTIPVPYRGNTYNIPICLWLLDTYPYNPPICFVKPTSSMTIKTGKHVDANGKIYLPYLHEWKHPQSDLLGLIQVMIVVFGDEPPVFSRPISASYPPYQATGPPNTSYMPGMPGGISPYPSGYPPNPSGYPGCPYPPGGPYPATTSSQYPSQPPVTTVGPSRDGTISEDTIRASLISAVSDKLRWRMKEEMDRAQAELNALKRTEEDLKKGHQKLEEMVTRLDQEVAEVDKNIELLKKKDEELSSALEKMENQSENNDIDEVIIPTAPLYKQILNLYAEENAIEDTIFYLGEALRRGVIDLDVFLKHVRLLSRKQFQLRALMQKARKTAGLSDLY
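Fluorescence polarization binding of Tsg101 binding domain (10 uM final) to FITC-labeled PTAP peptide (50 nM final) in HEPES pH 7.5 buffer with NaCl, Tween 20, EDTA, TCEP. Compounds added before peptide; binding 20 min at RT.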
KB-V1 MDR tox: KB-V1 MDR subline cytotoxicity; AID 1347076; KB-V1 MDR cells viability, CellTiter-Glo, 72 h; 400,000 tested, 3.4% active; Potency, µM (series often up to 46.1 µM), most hits filed as cytotoxic; further: on the % scale 0 is the no-effect control and ±100 the full control effect; nearly all actives have a fitted effect of over 60% in size
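Following 72 h at 37 degrees C with compound, KB-V1 cell viability was read by CellTiter-Glo luminescence, medium being phenol-red-free DMEM plus 10% FBS; concentration-response parameters came from normalized, curve-fitted qHTS data.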
MCF10A rerep: inducers of DNA re-replication in MCF 10A breast cells; MCF 10A DNA re-replication, Hoechst nuclear intensity, 48 h; Potency, µM (highest dose often 46.1 µM), without a hit: top-dose activity, positive = re-replication, hits mostly activators; 350,000 tested, 2.9% active; AID 624296; further: % of control where 0% means no effect; nearly all actives have a fitted effect of over 50% in size
SW480 rereplic: inducers of DNA re-replication in SW480 colon cancer cells; SW480 DNA re-replication, Hoechst DNA content imaging, 48 h; Potency, µM (titrated, usually from 46.1 µM), for inactives: at the top dose re-replication activation, hits mostly activators; 340,000 tested, 1.8% active; further: % of control where 0% means no effect; nearly all actives have a fitted effect of over 55% in size
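Per well, 250 cells were exposed to pinned compound for 48 hr. Nuclear DNA was visualised with Hoechst (40 min, 37 C) and total object intensity recorded by fluorescence scanning.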
KB-3-1 cytotox: KB-3-1 parental cell cytotoxicity; AID 1347075; KB-3-1 viability, CellTiter-Glo ATP luminescence, 72 h; 400,000 tested, 1.4% active; Potency, µM (highest dose often 46.1 µM), usual class: cytotoxic; further: on the % scale 0 is the no-effect control and ±100 the full control effect; nearly all actives have a fitted effect of over 60% in size
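KB-3-1 parental drug-naive adenocarcinoma cells in DMEM/10% FBS, incubated 72 h at 37 C with pin-transferred compounds across a concentration series. Viability by CellTiter-Glo luminescence; concentration-response curves fitted after normalization.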
An asterisk follows results filed as active; i = inactive; ? = inconclusive; . = not tested or not shown; [ ] = another dose, or the depositor's remark. Unless noted, the call rests on the fitted dose curve; in most records, active means well fitted curve in the direction sought with a large enough effect; inconclusive means small, poorly fitted or top-dose-only effect, or another doubt; inactive means no such curve, though single readings can be large; an effect the other way counts as inactive or inconclusive. Potency means the concentration at half of the fitted maximal effect.

SMILES	RGS4 inhibitor	TSG101-PTAP inh	KB-V1 MDR tox	MCF10A rerep	SW480 rereplic	KB-3-1 cytotox
Nc1ccc2ccc(O)cc2c1	-7%	-4%	i	7.3µM*	18µM*	i
Cc1cccc(C=CC(=O)c2ccccc2)c1	-9%	1%	i	?	?	?
CC(C)CC(=O)NC(c1cccs1)c1ccc2cccnc2c1O (centres undefined)	-9%	-2%	i	?	0.82µM*	?
COc1ccc(C2CC(c3cccs3)=NN2S(=O)(=O)c2ccc(C)cc2)cc1 (centres undefined)	-32%	-1%	i	14%	6%	i
CCc1cccc(NC(=O)CSc2ncc3c(n2)-c2cc(Cl)ccc2N(C)S3(=O)=O)c1	10%	.	i	.	.	i
CC(=O)Nc1cccc(-c2csc(Nc3cc(C)ccn3)n2)c1	-12%	-5%	23µM*	0%	-6%	i
CC(C)C(=O)NNC(=O)CN1CCN(c2nc(-c3ccccc3)cs2)CC1	13%	-2%	i	9%	-1%	i
CCCN1C(=O)c2[nH]nc(-c3ccccc3O)c2C1c1ccc(OCc2ccccc2)c(OC)c1 (centres undefined)	4%	.	?	.	.	21µM*
CC(C)NC(=O)c1ccc2c(c1)nc1n2CCCCC1	13%	.	.	.	.	.
Cc1cccc(C)c1N1CCN(C(c2cc3ccccc3o2)c2nnnn2C(C)(C)C)CC1 (centres undefined)	.	.	2.6µM*	.	.	5.8µM*
Cc1ccc(SCC(c2ccccc2)N2CCN(C)CCC2=O)cc1 (centres undefined)	20%	.	.	.	.	.
CCCCN(C)S(=O)(=O)c1cc(-c2nnc3c4ccccc4c(C)nn23)ccc1C	-5%	.	i	.	.	i
O=C(NCCCc1nc2ccccc2n1Cc1ccccc1Cl)c1ccco1	7%	.	?	.	.	i
COc1cc(/C=C/C(=O)N(C)CC(=O)Nc2ccccc2SC)cc(OC)c1OC	-19%	-1%	13µM*	4%	-5%	i
COc1ccccc1NC(=O)CSc1nnc(-c2nonc2NC(C)=O)n1-c1ccccc1	-9%	.	i	.	.	i
CCOC(=O)/C(=C/C=C1\Sc2cc(C)c(C)cc2N1CC)C(C)=O	-25%	?	?	21%	-9%	?
Cc1ccc(NC(=O)[C@H](Cc2ccccc2)NC(=O)[C@@H]2Cc3ccccc3CN2)c(C)c1	9%[11.4 µM]	-5%	i	2%	-7%	i
NS(=O)(=O)c1ccc(NC(=O)c2cnn3c2NC(=C2CC2)C=C3C(F)F)cc1	.	.	?	.	.	i
CCOC(=O)c1[nH]c(C)c(C(=O)N(C)Cc2ccccc2)c1C	-28%	0%	16µM*	0%	-4%	i
CCOC(=O)N1CCC(NC(=O)c2ccc3c(c2)N(Cc2cc(C)ccc2C)C(=O)c2ccccc2S3(=O)=O)CC1	-7%	.	.	.	.	.
Cc1ccc(CNC(=O)c2ccc([N+](=O)[O-])o2)cc1	-30%	-4%	?	?	?	?
COc1ccc(CCNC(=O)c2cc3c(=O)n4ccccc4nc3n(C3CCCCC3)c2=N)cc1	-13%	-1%	i	?	2.3µM*	i
O=C1c2[nH]nc(-c3ccccc3)c2C(c2ccccc2)N1c1cccc(C(F)(F)F)c1 (centres undefined)	-2%	.	16µM*	.	.	?
Cc1ccc(C)c(N2CCN(C(=O)CN3C(=O)COc4ccc(S(=O)(=O)N5CCOCC5)cc43)CC2)c1	26%	.	i	.	.	i
CCc1ccc(CNC(=O)C2CCCN(S(=O)(=O)c3ccc4c(ccn4C)c3)C2)cc1 (centres undefined)	2%	.	i	.	.	i
SMILES	RGS4 inhibitor	TSG101-PTAP inh	KB-V1 MDR tox	MCF10A rerep	SW480 rereplic	KB-3-1 cytotox
COc1ccc(-c2c(C#N)c(SCC(=O)c3cc4ccccc4oc3=O)nc(C)c2C(=O)Nc2ccccc2)cc1	-27%	2%	?	5.2µM*	21µM*	18µM*
CN(C(=O)CSc1nc2ccc(NC(=O)COc3ccc(F)cc3)cc2s1)c1ccccc1	15%	.	.	.	.	.
Cc1ccc2nc(-c3cccc(NC(=O)c4cccc5c(Cl)cccc45)c3)oc2c1	17%	.	i	.	.	i
Cc1ccc(C(=O)CSc2nnc(-c3ccco3)n2Cc2ccccc2)cc1	-29%[11.4 µM]	-7%	?	13%	2%	21µM*
CCCN1CNc2c(c(=O)[nH]c(=S)n2CCc2ccccc2Cl)C1	13%	.	.	.	.	.
O=C(N/N=C/c1cccnc1)c1cc(-c2ccc(Br)cc2)nc2ccccc12	22%	-4%	i	?	21µM*	?
COc1cc(/C=C/c2c([N+](=O)[O-])c(=O)n(C)c(=O)n2C)cc(OC)c1OC	-14%	-11%	i	3%	0%	i
Cc1cc(Br)ccc1NC(=O)c1sc2ncnc(N3CCN(c4ccccn4)CC3)c2c1C	14%	-1%	?	7.3µM*	15µM*	6.5µM*
CCc1cc(=O)oc2c(C)c3c(cc12)CN(CCc1ccccc1OC)CO3	-32%	.	i	.	.	i
CCN1CCN(C(c2ccc(F)cc2)c2c(O)cc(C)n(CCOC)c2=O)CC1 (centres undefined)	7%	.	i	.	.	i
Cc1ccc(C2=NS(=O)(=O)N(C)C(C(=O)Nc3ccc(F)cc3F)=C2)cc1	-7%	-4%	i	16%	2%	i
Cc1ccccc1OCC(=O)NCC(C)NC(=O)COc1ccccc1C (centres undefined)	-22%	.	i	.	.	i
CC(=O)CC1OC(=O)C(Br)=C1NCc1ccccc1 (centres undefined)	?	-7%	i	2.6µM*	?	i
CCN(CC)c1ccc(-c2nn3c(-c4n[nH]c5c4CCC5)nnc3s2)cc1	-50%	-1%	?	1.5µM*	1.8µM*	?
O=S(=O)(c1ccc(Br)cc1)c1nnn2c1nc(NCc1cccs1)c1sccc12	-28%	.	i	.	.	i
CCOc1ccc2cc(C3CC(c4ccco4)=NN3S(=O)(=O)c3ccccc3)c(Cl)nc2c1 (centres undefined)	-4%	0%	5.8µM*	2%	22%	i
CN(C)CCC=C1c2ccccc2C(C)(C)c2ccccc21	.	.	.	30µM*	?	.
